In all, about 52,000 compounds went through this assay and about 1,700 (3.3%) were called active. For the sample, actives were picked, then their nearest neighbours and some compounds at random. A number with no mark means an inactive call. Rule as the data show it: active = survival mostly below about 52% (no sharp cut-off); inactive = mostly above about 56%.

The experiment deals with Wild type. Nature of the experiment: growth inhibition of S. aureus wild type versus tarO mutant, primary screen, teichoic acid synthesis inhibitors, RN4220, OD600 (AID 463173). Particulars: S. aureus RN4220 wild type/DeltatarO growth, OD600, 18 h, hits give low values, screened at 18.75 µg/mL (by protocol).
As for `Cc1cccc(NC(=O)CN2c3ccccc3S(=O)(=O)c3ccccc32)c1C`, the survival is -3% (active).
For the compound `CC(=O)c1cccc(NC(=O)Cn2c(SCC(=O)Nc3ccc(F)cc3)nc3ccccc32)c1`, the survival was -3% (active).
For `Cc1cc(C)n(CCc2nc3c4ccccc4nc(N4CCN(c5cccc(C)c5C)CC4)n3n2)n1`, the survival was 74%.
Then `CCc1ccc(N2C(=O)C3C4CCCC4=C4CCCC4C3C2=O)cc1` (configuration not stated), with 116%.
To `CCC1CN(C(=O)N2CCC(C(=O)NCCCc3ccccc3)CC2)c2cc(C)ccc2O1` (configuration not stated) belongs 79%; to `CCCCNc1nc2c(c(=O)n(Cc3ccc(Cl)cc3)c(=O)n2C)n1C`, 70%.
In the case of `COc1ccc(-c2noc(CSc3nnc(Cc4ccccc4)n3-c3cccc(C)c3)n2)cc1`, the survival is 67%.
Then `Cc1cc(C)c(NC(=O)CSc2nc3ccccc3nc2N2CCCCC2)c(C)c1`, with 38%; and `Cc1cc(NC(=O)c2ccccc2Cl)ccc1NC(=O)c1ccccc1`, with 85%.
To `COc1ccc(CC(=O)NCCS(=O)(=O)N2CCN(c3ccccc3F)CC2)cc1OC` belongs 66%.
Turning to `Cc1ccc(N(C)C(=O)C2CCN(S(=O)(=O)c3cn(C)cn3)CC2)cc1`, the survival was 10% (active).
As for `COc1ccc(CNC(=O)c2ccc(CS(=O)(=O)c3ccccc3OC)o2)cc1`, the survival is 76%.
With `Cc1ccc(-c2cc3ncc(C(=O)c4cc([N+](=O)[O-])ccc4O)cn3n2)cc1`, the survival is 15% (active).
Then `Cc1onc(-c2ccccc2Cl)c1C(=O)Oc1ccc(Br)cc1`, with 4% (active); and `O=C(c1cccc(F)c1)N1CCC(c2c[nH]c3ccccc23)(c2c[nH]c3ccccc23)CC1`, with 63%; and `CCC(Sc1nc2ccncc2[nH]1)C(=O)Nc1cc(Cl)ccc1C` (configuration not stated), with 126%.
In the case of `COc1ccc(-c2noc(=O)n2Cc2ccccc2)cc1`, the survival was 128%.
Regarding `Cc1c(Cl)cccc1-n1ncc(C(=O)N2CCN(C)CC2)c1C1CCN(C(=O)OC(C)(C)C)CC1`, the survival was 87%.
To `COc1ccc(NC(=O)NC(C)c2c(-n3cccc3)sc(C)c2C)cc1OC` (configuration not stated) belongs 76%; to `COc1cc2ccccc2cc1C(=O)Nc1cccc(-c2nc3cc(C)c(C)cc3o2)c1`, 58%.
To `Cc1nc(-c2ccccc2)sc1-c1ccc(SCC(=O)Nc2ccc(F)cc2F)nn1` belongs 30%.
Then `Cc1cn2c(=O)cc(COC(=O)c3ccc(NC(=O)C(C)Oc4ccccc4)cc3)nc2s1` (configuration not stated), with 0% (active); and `CCCCOc1ccc(CN2C(=O)C(=O)c3cc(C)ccc32)cc1OC`, with 87%; and `COc1ccc(CNC(=O)c2cccc(NC(=O)N3CCSc4ncccc43)c2)cc1`, with 67%.
With `Cc1ccccc1Nc1sc(C(=O)c2ccc(F)cc2)c(N)c1C(=O)NCCc1ccccc1`, the survival is 55%.
Turning to `CCOC(=O)c1ccc(N2C(=O)c3n[nH]c(-c4cccs4)c3C2c2ccc(C)cc2)cc1` (configuration not stated), the survival was 66%.
Then `CCCCSc1ncnc2c1c(-c1ccccc1)cn2-c1cccc(F)c1`, with 84%; and `COCCCNC(=O)CSc1nc2c(sc3ccccc32)c(=O)n1CCc1ccc(OC)c(OC)c1`, with -6% (active).
In the case of `O=C(Nc1ccccc1C(=O)OCc1cc(=O)n2c3c(sc2n1)CCCC3)c1cccc(Cl)c1`, the survival is 73%.
Take `COc1ccc2c(c1)c1c(c(=O)n(-c3ccccc3C)c(=O)n1CC(N)=O)n2C`: the survival was 82%.
To `Cc1csc2nc(COC(=O)c3ccccc3NC(=O)c3ccc(C(C)(C)C)cc3)cc(=O)n12` belongs 55%; to `CCOC(=O)c1c(S(=O)(=O)N2CCC(C(=O)Nc3ccc(OCC)cc3)CC2)c(C)n(C)c1C`, 125%.
Then `Cc1ccc(CN2C(=O)CN(C3CCC(C)CC3)C(=O)C2c2ccc(F)cc2)cc1` (configuration not stated), with 119%; and `Cc1ccc(-c2cc(C(=O)Oc3ccccc3)c3cc(C)ccc3n2)cc1`, with 65%.
Then `COc1ccc(-c2noc(CC(=O)N(C)c3cccc(C)c3)n2)cc1`, with 83%; and `O=C(CSc1nc2ccsc2c(=O)n1-c1ccc(Br)cc1)NCc1ccc(Cl)cc1`, with 81%; and `CC1(C)CC(=O)c2cc(C(=O)Nc3ccc(Cl)cc3)c(=O)[nH]c2C1`, with 71%.
For `CC1CCN(S(=O)(=O)c2ccc3c(c2)c(=O)c(C(=O)N2CCN(c4cccc(Cl)c4)CC2)cn3C)CC1`, the survival is 94%.
To `CSc1nc(Nc2ccc(C)cc2C)cc(-c2ccccc2)n1` belongs 50%.
To `CC(=O)c1ccc(N2CCN(C(=O)CCS(=O)(=O)c3ccc4c(c3)oc(=O)n4C)CC2)cc1` belongs 89%; to `CCc1ccccc1N(CC)C(=O)c1c(C)oc2ncnc(N3CCOCC3)c12`, 70%.
To `Cn1c(=O)c2c(-c3ccccc3)n3c(c2n(C)c1=O)C(c1ccccc1[N+](=O)[O-])Nc1ccccc1-3` (configuration not stated) belongs 76%.
For `COc1ccc(OCCCCn2c(-c3ccc(Cl)cc3)nc3ccccc3c2=O)cc1`, the survival was 38%.
To `Cc1ccc2oc(=O)n(Cc3ccccc3Cl)c2c1` belongs -2% (active).
In the case of `Cc1ccc(Cl)cc1NC(=O)c1cc(-c2ccc3c(c2)OCCO3)on1`, the survival is 67%.
To `COc1ccc(C2=C/C(=C/c3ccco3)C(=O)O2)cc1` belongs 117%; to `COc1ccc(-c2nc(CS(=O)CC(=O)NCc3ccccc3OC)c(C)o2)cc1` (configuration not stated), 123%; to `Cc1cn(C)c(CC(=O)Nc2ccc(F)cc2Cl)c1C(=O)O`, 76%.
On to `CC1CCc2nc3ncn(Cc4ccccc4F)c(=O)c3cc2C1` (configuration not stated), for which the survival is 53%.
As to `Cc1ccc(NS(=O)(=O)c2ccc3[nH]c4c(c3c2)CCCCCC4)cc1C`, the survival is -3% (active).
Then `Cc1ccc(CNC(=O)c2ccc(CSCc3ccccc3Cl)o2)cc1`, with 49%.
With `Cc1cccc2nc(Cn3c(=O)n(-c4ccc(Cl)cc4)c(=O)c4c5c(sc43)CCC5)cc(=O)n12`, the survival is 121%.
In the case of `Cc1ccc(NC(=O)Cn2cc3c(n2)CCCC3)c(Cl)c1`, the survival was 93%.
To `O=C(NCc1ccc(Cl)cc1)C(=O)NCC(c1cccs1)S(=O)(=O)c1ccc(Cl)cc1` (configuration not stated) belongs 58%; to `COc1ccccc1-n1nc(-c2ccccc2)c2cnc3c(F)cc(F)cc3c21`, 119%.
Then `CC(CCc1ccccc1)NC(=O)CSc1n[nH]c(-c2ccc(F)cc2)n1` (configuration not stated), with 134%.
Then `Cc1cn(C)c(CC(=O)N2CCN(c3ccccc3F)CC2)c1C(=O)O`, with 69%.
Turning to `CCCc1nc2ccccc2c(NC(=O)CN(CC)CC)c1CC`, the survival is 103%.
With `CC(=O)c1[nH]c(C)c(C(=O)NCCc2ccc(C)cc2)c1C`, the survival was 88%.
To `Cc1cccc(C)c1Nc1c(-c2ccccc2F)nc2cccc(C)n12` belongs 7% (active); to `CCOc1cc(-c2nc(-c3ccc(-c4ccc(C)cc4)nc3OC)no2)cc(OCC)c1OCC`, 56%; to `CCOc1cccc2sc(=NC(=O)c3ccc(S(=O)(=O)N4CCOCC4)cc3)n(C)c12`, 83%.
Consider `CC(C)(C)OC(=O)N1CCC(c2c(C(=O)N3CCN(c4ncccn4)CC3)cnn2-c2ccc(F)cc2)CC1`, for which the survival was -1% (active).
Then `CCOC(=O)c1cnc2c(C)cc(C)cc2c1Nc1cccc(C(=O)O)c1`, with 23% (active); and `CCCCOc1ccc(Cn2c(=O)oc3ccccc32)cc1`, with 113%.
Then `COC(=O)c1scc(-c2ccc(C)cc2)c1S(=O)(=O)N1CCN(c2ccc(F)cc2)CC1`, with -6% (active).
For `Cc1ccc(NC(=O)CCC(=O)N2Cc3ccccc3Oc3ncccc32)cc1Cl`, the survival is 82%.
To `O=c1oc2ccccc2n1CCCOc1ccccc1Cl` belongs 0% (active); to `O=S(=O)(Nc1ccccc1C(F)(F)F)c1ccc(N2CCCCS2(=O)=O)cc1`, 136%.
`C=CCn1c2ccccc2c2ccccc21`: the survival was 80%.
To `COc1ccc(OC)c(NC(=O)C2=C(C)C(=O)OC23CCN(C(C)C)CC3)c1` belongs 0% (active).
To `CCOC(=O)c1c(NC(=O)c2noc3c2CC(C(C)(C)C)CC3)sc2c1CCCC2` (configuration not stated) belongs 88%; to `C=C(C)CSc1nc2sc3c(c2c(=O)n1-c1ccccc1)CCC(C)C3` (configuration not stated), 67%.
As to `O=C(COc1ccccc1)Nc1c(C(=O)N2CCN(c3ccc(F)cc3)CC2)oc2ccccc12`, the survival was 74%.
Then `Cn1c(-c2ccccc2)cnc1NCc1ccccc1O`, with 60%.
With `Cc1ccc(C)c(S(=O)(=O)c2cn(C)c3cc(F)c(F)cc3c2=O)c1`, the survival is 81%.
Regarding `CN(C)c1ccc(C(CNS(=O)(=O)c2ccccc2)N2CCc3ccccc32)cc1` (configuration not stated), the survival is 80%.
`Cc1nc(Nc2ccc(Cl)cc2)cc(-c2ccccc2)n1`: the survival is -2% (active).
Then `CC(C)CS(=O)(=O)c1oc(-c2ccc(F)cc2)nc1S(=O)(=O)c1ccccc1`, with 3% (active); and `CC1=C(C(=O)Nc2ccccc2C)C(c2ccc[nH]2)n2ncnc2N1` (configuration not stated), with 99%; and `Cc1ccc(-c2nc3ccccn3c2Nc2ccc3c(c2)OCO3)o1`, with 48%.
On to `FC(F)(F)c1cccc(Nc2nc3nonc3nc2Nc2ccc(Cl)cc2)c1`, for which the survival is -3% (active).
On to `CCCCN(CC)CCNC(=O)c1cc2c(-c3ccc(Cl)cc3)nn(C)c2s1`, for which the survival was 5% (active).
To `NS(=O)(=O)c1cccc(S(N)(=O)=O)c1` belongs 117%; to `O=C(CSc1nc2ccccc2o1)NC1CC1`, 86%.
Take `O=C(Nc1ccc2nn(-c3ccccc3)nc2c1)c1cc2ccccc2o1`: the survival is 80%.
To `COc1ccc(S(=O)(=O)Nc2ccc(-c3cn4ccsc4n3)cc2)cc1C` belongs 133%.

These data come from PubChem BioAssay AID463173 (ICCB-Longwood Screening Facility, Harvard Medical School, 2010).
